# This is a sample that favours compounds with a hit; in the whole collection about 18% have one here.
# PLK1 PBD block: qHTS for Inhibitors of PLK1-PDB (polo-like kinase 1 - polo-box domain): Primary Screen | 2.8% of 360,000 active | AID 720504, 2013 | Plk1 PBD binding of FITC phosphopeptide, fluorescence polarization | Serine/threonine-protein kinase PLK1 (Homo sapiens), P53350 | Potency, µM, without a hit: max response, negative = inhibition, actives largely listed as inhibitors; further: series mostly up to about 57 µM; nearly all actives have a fitted effect of over 65% in size
# Target sequence (P53350 whole entry, looked up, the tested form may be a part): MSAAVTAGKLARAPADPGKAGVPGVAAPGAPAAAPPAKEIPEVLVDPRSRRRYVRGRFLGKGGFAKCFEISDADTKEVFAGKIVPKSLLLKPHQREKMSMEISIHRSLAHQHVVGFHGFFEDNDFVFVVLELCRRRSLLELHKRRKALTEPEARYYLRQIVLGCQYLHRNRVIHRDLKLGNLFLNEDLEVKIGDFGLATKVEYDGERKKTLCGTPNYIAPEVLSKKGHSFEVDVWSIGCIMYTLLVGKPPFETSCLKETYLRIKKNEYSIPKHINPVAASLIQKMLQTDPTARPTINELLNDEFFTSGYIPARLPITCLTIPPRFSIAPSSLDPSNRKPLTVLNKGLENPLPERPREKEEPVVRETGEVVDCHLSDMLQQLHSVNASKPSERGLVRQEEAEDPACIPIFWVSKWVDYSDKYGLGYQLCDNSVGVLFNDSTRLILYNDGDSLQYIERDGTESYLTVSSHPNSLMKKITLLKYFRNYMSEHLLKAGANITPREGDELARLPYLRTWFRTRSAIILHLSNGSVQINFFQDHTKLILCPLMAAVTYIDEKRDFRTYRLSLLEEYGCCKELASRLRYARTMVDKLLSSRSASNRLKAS
# KAT2A inh: qHTS Assay for Inhibitors of GCN5L2. Histone acetyltransferase KAT2A (Homo sapiens), Q92830. GCN5L2 HAT assay, ThioGlo1 CoA-SH fluorescence. AID 504327, 2011. 0.21% of 390,000 active. Potency, µM (titrated, usually from 58.9 µM), for inactives: at the highest dose activity change, negative = inhibition, actives largely listed as inhibitors
#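 Titration-based screen in which CoA formation is detected via maleimide probe ThioGlo1 (50uM) turning fluorescent on thiol reaction; substrates H3(1-25) 75uM and acetyl-CoA 70uM, GCN5L2 20nM, 20 min incubation at room temperature.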
# DT40 TDP1 no CPT: qHTS for Inhibitors of human tyrosyl-DNA phosphodiesterase 1 (TDP1): qHTS in cells in absence of CPT; 15% of 420,000 active; DT40 Tdp1-/- hTDP1 cells, no CPT, ATP luminescence, 48 h; Potency, µM (series often up to 46.2 µM), for the others: top-dose activity change, negative = growth inhibition, usual class: inhibitors; further: nearly all actives have a fitted effect of over 55% in size
#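 Cells were dispensed at 400 per well, compounds added by pin tool, plates incubated ≥48 hr at 37 °C, then CellTiter-Glo added for 30 min at room temperature before luminescence reading. Line: DT40 Tdp1-/- complemented with hTDP1; camptothecin omitted.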
# TDP1 block: qHTS Assay for Inhibitors of Tyrosyl-DNA Phosphodiesterase (TDP1) | recombinant TDP1, AlphaScreen DNA substrate cleavage | Potency, µM (top dose mostly 130 µM), inactives show at the top dose activity change, negative = inhibition, hits mostly inhibitors | 0.28% of 350,000 active; further: nearly all actives have a fitted effect of over 40% in size
#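 Compounds were preincubated with Tdp1 (1 nM final) for 15 min at room temperature before substrate (15 nM final) started a 5 min reaction; beads (10 ug/ml final) were then added for 10 min before AlphaScreen detection.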
# VDR inh: Inhibitors of the vitamin D receptor (VDR): qHTS; VDR-SRC2-3 peptide fluorescence polarization, 2 h; Potency, µM, for the others: max response, negative = inhibition, actives largely listed as inhibitors; 0.93% of 400,000 active; AID 504847, 2011
#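 Fluorescence polarization assay measuring small-molecule disruption of VDR binding to the coregulator peptide SRC2-3. Compounds were pin-transferred (23 nl) into the reagent mix and incubated 2 h at room temperature before reading.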
# TDP1 cell CPT: qHTS for Inhibitors of human tyrosyl-DNA phosphodiesterase 1 (TDP1): qHTS in cells in presence of CPT; chicken DT40 Tdp1-/-;hTDP1 cells + 20 nM CPT, ATP luminescence, 48 h; Potency, µM (top dose mostly 46.2 µM), for the others: top-dose activity change, negative = growth inhibition, actives largely listed as inhibitors; 12% of 420,000 active; AID 686979, 2013; further: nearly all actives have a fitted effect of over 55% in size
#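 Chicken DT40 Tdp1-/- cells complemented with human TDP1, 400 cells/well, exposed to compounds plus 20 nM camptothecin for at least 48 h at 37 C; viability read as ATP content by CellTiter-Glo luminescence.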
# Active calls of the source: *; ? = inconclusive; . = no result shown; ! = not active in a repeat; [ ] = remark or other dose. The call rests on the fitted dose curve; in most records, active means well fitted curve in the direction sought with a large enough effect; inconclusive means small, poorly fitted or top-dose-only effect, or another doubt; inactive means no such curve, though single readings can be large; an effect the other way counts as inactive or inconclusive. On the % scale 0 is the no-effect control and ±100 the full control effect; potency means the concentration at half of the fitted maximal effect.
SMILES,PLK1 PBD block,KAT2A inh,DT40 TDP1 no CPT,TDP1 block,VDR inh,TDP1 cell CPT
CCOC(=O)CCCNC(=O)CSc1nnc(-c2ccccc2)c(-c2ccccc2)n1,-7%,-24%,?,-9%,7%,?
Cc1ccc(C)c(OCC(=O)Nc2ccc(S(=O)(=O)Nc3onc(C)c3C)cc2)c1,0%,-3%,6%,-2%,15%,-18%
CCN(CC)CCN(C(=O)c1ccc2c(c1)OCCO2)c1nc2cc(C)cc(C)c2s1,-5%,-4%,?,9%,17%,15µM*
Cc1cc(C)c2c(=O)n3c(nc2c1)C(CC(C)C)NC(=O)c1cccnc1-3 (centres undefined),-3%,.,23µM*,.,.,?
Nc1nnc(N)c2ccccc12,-5%,-17%,8%,-2%,0%,-7%
Cc1nc2c3cc(F)ccc3n(Cc3ccc(F)cc3)c2s1,-21%,-1%,8.2µM*,-2%,?,?
COc1ccc(-c2ccc(C(=O)Nc3cccc(NS(C)(=O)=O)c3)c3occc23)c(C)c1,-1%,.,?,.,.,16µM*
CC(C)=CCC/C(C)=C/CNC(=O)C[C@H]1C[C@H](C(=O)N2CCCCC2)[C@@]2(C)c3[nH]c4cc(CCC(=O)N(C)C)ccc4c3CCN2C1=O,-4%,-2%,15µM*,2%[56.1 µM],-20%,7.3µM*
Cn1cccc1C(=O)N1CCC2(CCCN(Cc3nccs3)C2)CC1,.,-20%,?,.,5%,3%
O=C(Nc1ncnc2c1ncn2[C@@H]1O[C@@H]2COP(=O)(O)O[C@H]2[C@H]1O)c1ccccc1,.,-1%,.,-4%,7%,.
C=CCN1C[C@H](C(=O)N(CCCN(C)C)C(=O)NCC)C[C@@H]2c3cccc4[nH]cc(c34)C[C@H]21,.,.,-18%,.,.,-7%
O=C(Oc1cccc(-c2cnc3ccccc3n2)c1)c1ccco1,-2%,-11%,-28%,-1%,5%,-15%
CC(C)c1cccc(C(C)C)c1NC(=O)CCl,-9%,-6%,16µM*,-5%,-9%,?
CN(C)c1ccc(-c2nc3ccccc3n2C)cc1,27µM*,-7%,13µM*,7%,0%,13µM*
Cc1nc([N+](=O)[O-])c(SCC(N)=O)n1Cc1ccccc1,-6%,-4%,?,0%,-19%,-2%
COc1ccc(NC(=S)N(CCCN2CCCC(C)C2)Cc2cccs2)cc1 (centres undefined),-18%,0%,29µM*,-4%,-28%,?
CC(C)Nc1nc(-c2ccccc2F)c2sc(-c3ccccc3)cc2n1,2%,.,?,.,.,?
CCC(=O)Nc1ccc(S(=O)(=O)Nc2cccc(C)c2)cc1OC,-7%,-14%,12µM*,4%,-12%,?
Cc1ccc(-c2nc(SC(C)C(=O)c3c(N)n(C)c(=O)n(C)c3=O)n[nH]2)cc1 (centres undefined),0%,2%,23µM*,4%,10%,?
CC1(C)OC(=O)C2=C(C[C@@H](CCC(F)(F)F)O[C@H]2c2ccc(F)cc2)O1,-3%,.,5%,.,.,5%
C[C@@H]1O[C@H](O[C@@H]2[C@H](C)O[C@H](O[C@@H]3[C@H](C)O[C@H](O[C@H]4CC[C@]5(C)[C@@H](CC[C@@H]6[C@H]5C[C@@H](O)[C@]5(C)[C@@H](C7=CC(=O)OC7)CC[C@]65O)C4)C[C@@H]3O)C[C@@H]2O)C[C@H](O)[C@@H]1O,.,5%[21.4 µM],.,5%[56.1 µM],-2%,.
CC(C)Cn1c(N)c(C(=O)COC(=O)CCc2nc3ccccc3c(=O)[nH]2)c(=O)n(C)c1=O,-5%,3%,-20%,3%,-10%,?
COc1cccc(N2CCN(S(=O)(=O)c3ccc(-c4ccno4)cc3OC)CC2)c1,.,-15%,?,9%,21%,?
CC(NC(=O)C1CCCN1C(=O)CN)C(=O)O (centres undefined),.,1%,.,0%,-2%,.
CCOC(=O)c1ccc(S(=O)(=O)NC2CCC(C)CC2)cc1 (centres undefined),1%,-5%,21µM*,-3%[56.1 µM],-15%,16µM*
SMILES,PLK1 PBD block,KAT2A inh,DT40 TDP1 no CPT,TDP1 block,VDR inh,TDP1 cell CPT
Cn1nc(-c2ccccc2)c(-c2nc(-c3cccc(C(F)(F)F)c3)no2)c1Cl,-7%,2%,1.6µM*,-4%,-7%,?
COCc1ccc(CN2Cc3cc(Cl)ccc3OC(C)C2)o1 (centres undefined),.,.,-17%,.,.,12%[9.04 µM]
CCCC(=O)Nc1ccc(Cl)c(NC(=O)c2cccc(OC)c2)c1,-3%,-1%,?,-5%,-1%,?
Cc1noc(C)c1C(=O)N1CCC2(CC1)CCN(c1ncccn1)CC2,.,-8%,-16%,.,4%,-27%
O=C(CCC1N=C2c3ccccc3N=C(SCc3cccc(F)c3)N2C1=O)NC1CCCCC1 (centres undefined),.,-2%,-21%,-7%,-5%,-11%
Clc1ccc(-c2nnc(-c3ccco3)nc2N2CCCCC2)cc1,?,-20%,21µM*,7%,-5%,21µM*
COc1cc(OC)c(OC)cc1CNc1cc(C)ccc1OC,-4%,-8%,?,12%,17%,?
CCOc1cccc(-c2c(C(=O)N/N=C(\C)c3ccccn3)nnn2-c2nonc2N)c1,-4%,2%,1.6µM*,0%,-8%,2.3µM*
CC[C@]12c3[nH]c4ccccc4c3CCN1C(=O)C(CC(=O)NC/C=C(\C)CCC=C(C)C)C[C@@H]2C(=O)N1CCN(C(=O)c2ccco2)CC1 (some centres undefined),-1%,-8%,?,5%,3%,16µM*
CCCn1c(SCC(=O)Nc2cc(C(=O)O)ccc2C)nc2sc3c(c2c1=O)CCC3,-13%,-14%,?,.,99%,?
CCOC(=O)C1CCN(C(=O)c2ccc3c(=O)n4nc(Nc5ccccc5OC)sc4nc3c2)CC1,-11%,.,21µM*,.,.,26µM*
O=C(NCC(=O)N1CCN(c2ccccc2O)CC1)C1CCCCC1,-6%,-9%,?,-4%,20%,3.7µM*
CCCN(CCC)Cc1c(C(=O)N/N=C/C(C)=C\c2ccccc2)nnn1-c1nonc1N,-2%,-14%,26µM*,-2%,5%,16µM*
N#Cc1c[nH]n2c(NC3CCCC3)c(-c3ccc(Br)cc3)nc12,.,-4%,23µM*,9%,-4%,18µM*
CCC1CCCCN1CCCNC(=O)c1cn(CC)c2ccc(S(=O)(=O)N(C)C3CCCCC3)cc2c1=O (centres undefined),-5%,-3%,21µM*,4%,-6%,?
C[C@H]1CN=C(N(C)C)N1CCCCc1ccccc1,-21%,-2%,15µM*,-3%,-28%,?
O=S(=O)(c1ccc(-n2cnnn2)cc1)N1CCN(c2cccc(Cl)c2)CC1,.,-1%,-10%,2%,4%,-10%

# Screening data from PubChem.
